Measured values reported in PubChem BioAssay (NCATS).
Records with an inconclusive call do not appear. A call without a number means that no potency is given here. Calls of active or inactive are those of the source. Calls follow the shape of the dose curve; as a rule, active = well fitted curve in the direction sought with a large enough effect; inconclusive = small, poorly fitted or top-dose-only effect, or another doubt; inactive = no such curve, though single readings can be large; an effect the other way counts as inactive or inconclusive.

Biological target: Tyrosine-protein phosphatase non-receptor type substrate 1 (Homo sapiens) + Leukocyte surface antigen CD47 (Homo sapiens) (UniProt P78324+Q08722)
Sequence (P78324 whole entry, looked up): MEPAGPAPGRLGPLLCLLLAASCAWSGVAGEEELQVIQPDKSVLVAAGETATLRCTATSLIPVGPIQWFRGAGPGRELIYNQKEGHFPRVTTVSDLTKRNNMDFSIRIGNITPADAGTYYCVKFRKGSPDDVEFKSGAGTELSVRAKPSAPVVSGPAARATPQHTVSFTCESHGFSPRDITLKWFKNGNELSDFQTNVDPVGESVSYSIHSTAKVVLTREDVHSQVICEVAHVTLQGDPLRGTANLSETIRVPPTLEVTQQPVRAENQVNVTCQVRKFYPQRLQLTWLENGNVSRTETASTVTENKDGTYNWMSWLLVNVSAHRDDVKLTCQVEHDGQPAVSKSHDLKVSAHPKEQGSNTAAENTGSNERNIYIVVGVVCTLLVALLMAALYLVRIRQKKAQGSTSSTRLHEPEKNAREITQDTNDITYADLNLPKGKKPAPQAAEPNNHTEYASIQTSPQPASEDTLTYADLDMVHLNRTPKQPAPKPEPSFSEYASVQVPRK
Sequence (Q08722 whole entry, looked up): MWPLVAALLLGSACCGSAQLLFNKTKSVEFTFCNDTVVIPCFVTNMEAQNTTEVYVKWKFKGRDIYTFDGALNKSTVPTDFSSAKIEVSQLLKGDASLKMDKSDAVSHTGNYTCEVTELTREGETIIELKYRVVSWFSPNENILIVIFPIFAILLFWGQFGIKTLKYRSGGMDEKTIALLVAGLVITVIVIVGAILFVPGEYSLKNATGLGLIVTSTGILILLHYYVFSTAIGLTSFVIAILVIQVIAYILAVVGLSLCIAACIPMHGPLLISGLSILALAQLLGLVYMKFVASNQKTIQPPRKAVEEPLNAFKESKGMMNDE
Experiment: CD47-SIRPalpha protein protein interaction - Alpha assay qHTS validation (AID 1347059);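 also: bead proximity luminescence from CD47 binding SIRPalpha after compound preincubation with SIRPalpha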
Conditions: AlphaScreen CD47-His/biotin-SIRPalpha binding, LOPAC; series mostly up to 38.3 µM
Summary of the method: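 SIRPalpha-biotin 25 nM + cpd, 30 min RT, dark; add CD47-His 12.5 nM, 30 min; add Ni-NTA/SAV beads 10 ug/mL, 30 min; AlphaScreen. Buffer PBS pH 7.4 + 0.05% IGEPAL CA-630. Non-biotinylated SIRPalpha as control inhibitor.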

SMILES	Potency
Cc1cc(NC(=O)Nc2ccc3c(ccn3C)c2)sn1	inactive
COc1ccc2c(c1)CCC1C2CC[C@@]2(C)C1CC[C@@H]2NCCCCCCN1C(=O)CCC1=O (some centres not stated)	inactive
C[N+](C)(C)CCOP(=O)(O)OP(=O)([O-])OC[C@H]1O[C@@H](n2ccc(N)nc2=O)[C@H](O)[C@@H]1O	inactive
CC(C)CC(NP(=O)(O)O[C@@H]1O[C@@H](C)[C@H](O)[C@@H](O)[C@H]1O)C(=O)NC(Cc1c[nH]c2ccccc12)C(=O)O (some centres not stated)	inactive
C=CC(C)=C[C@@]1(C)SC(=O)C(C)=C1O	inactive
CNC(=O)[C@H]1O[C@@H](n2cnc3c(NCc4cccc(I)c4)ncnc32)[C@H](O)[C@@H]1O	inactive
CCCCCCCC/C=C\CCCCCCCC(=O)NCCO	inactive
NCCCCCCCCCCN	inactive
CC(C)(C=O)Cc1cc(C(C)(C)C)c(O)c(C(C)(C)C)c1	inactive
COc1cccc(C(=O)NCCN2CCN(c3ccc(Cl)cc3)CC2)c1	inactive
NC(=O)C1=CN(C2OC(COP(=O)(O)OP(=O)(O)OC[C@H]3O[C@@H](n4cnc5c(N)ncnc54)[C@H](OP(=O)(O)O)[C@@H]3O)C(O)C2O)C=CC1 (some centres not stated)	inactive
CC1CN(S(=O)(=O)c2cccc3cnccc23)CCN1 (configuration not stated)	inactive
C[C@@H](CN1CCC(Cc2ccccc2)CC1)[C@@H](O)c1ccc(O)cc1	inactive
CC1(C)CCC=[N+]1[O-]	inactive
OC[C@H]1O[C@@H](n2cnc3c(NC4CCCC4)ncnc32)[C@H](O)[C@@H]1O	inactive
COc1cc(C(O)CO)ccc1OS(=O)(=O)O (configuration not stated)	inactive
CCCCC#Cc1nc(NC)c2ncn([C@@H]3O[C@H](CO)[C@@H](O)[C@H]3O)c2n1	inactive
OC[C@H]1O[C@@H](n2cnc3c(NC4CCCCC4)ncnc32)[C@H](O)[C@@H]1O	inactive
NCCCS(=O)(=O)O	inactive
O=C1/C(=C/c2ccsc2)CC/C1=C\c1cccs1	inactive

Biological target: Parathyroid hormone/parathyroid hormone-related peptide receptor (Homo sapiens) (UniProt Q03431)
Sequence (Q03431 whole entry, looked up): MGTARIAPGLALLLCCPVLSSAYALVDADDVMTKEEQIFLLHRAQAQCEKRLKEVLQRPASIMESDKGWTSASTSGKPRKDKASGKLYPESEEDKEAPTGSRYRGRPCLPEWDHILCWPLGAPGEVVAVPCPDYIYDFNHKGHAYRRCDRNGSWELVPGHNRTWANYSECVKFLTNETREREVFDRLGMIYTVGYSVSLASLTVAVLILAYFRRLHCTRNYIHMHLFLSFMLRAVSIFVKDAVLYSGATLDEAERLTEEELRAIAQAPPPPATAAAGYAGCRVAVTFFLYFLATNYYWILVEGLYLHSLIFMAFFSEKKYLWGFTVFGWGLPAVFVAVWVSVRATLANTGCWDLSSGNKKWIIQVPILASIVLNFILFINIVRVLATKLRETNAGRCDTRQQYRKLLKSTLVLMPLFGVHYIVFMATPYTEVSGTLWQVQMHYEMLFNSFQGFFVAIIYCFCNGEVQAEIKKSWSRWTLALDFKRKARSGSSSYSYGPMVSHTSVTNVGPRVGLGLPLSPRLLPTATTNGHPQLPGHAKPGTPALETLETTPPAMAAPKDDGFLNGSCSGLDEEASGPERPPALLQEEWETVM
Experiment: qHTS for PTHR1 Agonists: Optimization Screen against the NCGC LOPAC library (AID 1347079);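 also: GloSensor cAMP luminescence in HEK-293 GP2 cells expressing human PTHR1 with IBMX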
Conditions: HEK293 GP2 PTHR1 GloSensor cAMP luminescence, 1 h; series mostly up to 57.1 µM
Summary of the method: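 HEK-293 GP2 cells, PTHR1 + GloSensor cAMP; 3000 cells/well, o/n. Luciferin + IBMX 0.5mM each (stock), 1 hr 37C. Cpd titration, 1 hr 37C. Lum after 15 min RT. Ctrl M-PTH(1-15) top 10uM.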

SMILES	Potency
Cc1ccc(C(=O)O[C@H](C(=O)O)[C@@H](OC(=O)c2ccc(C)cc2)C(=O)O)cc1 (tested in a mixture with another compound)	inactive
Cc1cc(NC(=O)Nc2ccc3c(ccn3C)c2)sn1	inactive
COc1ccc2c(c1)CCC1C2CC[C@@]2(C)C1CC[C@@H]2NCCCCCCN1C(=O)CCC1=O (some centres not stated)	inactive
CCNC(=O)[C@H]1O[C@@H](n2cnc3c(N)nc(NCCc4ccc(CCC(=O)O)cc4)nc32)[C@H](O)[C@@H]1O	inactive
CC(C)CC(NP(=O)(O)O[C@@H]1O[C@@H](C)[C@H](O)[C@@H](O)[C@H]1O)C(=O)NC(Cc1c[nH]c2ccccc12)C(=O)O (some centres not stated)	inactive
CCCCCCCC/C=C\CCCCCCCC(=O)NCCO	inactive
NCCCCCCCCCCN	inactive
CC(C)(C=O)Cc1cc(C(C)(C)C)c(O)c(C(C)(C)C)c1	inactive
COc1cccc(C(=O)NCCN2CCN(c3ccc(Cl)cc3)CC2)c1	inactive
C[C@@H](CN1CCC(Cc2ccccc2)CC1)[C@@H](O)c1ccc(O)cc1	inactive
CC1(C)CCC=[N+]1[O-]	inactive
OC[C@H]1O[C@@H](n2cnc3c(NC4CCCC4)ncnc32)[C@H](O)[C@@H]1O	inactive
COc1cc(C(O)CO)ccc1OS(=O)(=O)O (configuration not stated)	inactive
CCCCC#Cc1nc(NC)c2ncn([C@@H]3O[C@H](CO)[C@@H](O)[C@H]3O)c2n1	inactive
OC[C@H]1O[C@@H](n2cnc3c(NC4CCCCC4)ncnc32)[C@H](O)[C@@H]1O	inactive
NCCCS(=O)(=O)O	inactive
O=C1/C(=C/c2ccsc2)CC/C1=C\c1cccs1	inactive
